AC50 and outcome data for six molecules are collected here from PubChem BioAssay (EPA / NIEHS).

Where “and” joins values, the source holds several entries; their conditions need not be identical. Equal entries are not always repeated. Records with an inconclusive call do not appear. Some structures have more than one record in an assay (separate samples or runs), and their calls can disagree. Calls of active or inactive are those of the source. How the source made its calls: active means hit-call score of the fitted dose curve at least 0.9, where 1 is the maximum; inconclusive means response in the unintended direction; inactive means score below 0.9.

Assay [1] is described as follows: TOX21_p53_BLA_p3_viability: Viability Assessment in the Tox21 HCT-116 p53 Agonism Beta-lactamase Assay, Phase 3 (AID 2283593).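 Further: cells exposed to compound for 16 h before reading.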 The method in brief: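 Cellular ATP was quantified by CellTiter-Glo luminescence, read after 30 min at room temperature. Beforehand, HCT116 cells (4000/well) received compound 5 h post-seeding, 217-fold diluted from DMSO, then incubated 16 h at 37C.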

Assay [2] has as its target Cellular tumor antigen p53 (Homo sapiens) (UniProt P04637). The experiment in a line: TOX21_p53_BLA_p3_ratio: Tox21 HCT-116 p53 Agonism Beta-lactamase Assay, Ratio, Phase 3 (AID 2283596). In outline:
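HCT116 p53-bla cells (4000/well) given compound in DMSO (217-fold dilution) after 5 h, incubated 16 h at 37C. CCF4-AM substrate 2 h at room temperature; 460/530 nm emission ratio, gain fitted against DMSO.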

The nature of assay [3]: TOX21_p53_BLA_p4_viability: Viability Assessment in the Tox21 HCT-116 p53 Agonism Beta-lactamase Assay, Phase 4 (AID 2283597).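 Further: hits lower the luminescence signal meaning cytotoxicity.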 In outline: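 Luminescent ATP readout (CellTiter-Glo, 30 min, room temperature) in the same wells as the p53 bla ratio. HCT116 cells were treated for 16 h at 37C with DMSO-dissolved compounds.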
Assay [4] concerns the target Cellular tumor antigen p53 (Homo sapiens) (UniProt P04637). Nature of the assay: TOX21_p53_BLA_p5_ratio: Tox21 HCT-116 p53 Agonism Beta-lactamase Assay, Ratio, Phase 5 (AID 2283599). In outline: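 Beta-lactamase reporter ratio (blue 460 nm over green 530 nm, 405 nm excitation) after 2 h CCF4-AM loading, in HCT-116 cells exposed 16 h at 37 C to compounds pinned at 217-fold dilution. Increases relative to DMSO baseline scored.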

The nature of assay [5]: TOX21_p53_BLA_p5_viability: Viability Assessment in the Tox21 HCT-116 p53 Agonism Beta-lactamase Assay, Phase 5 (AID 2283600). In outline: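 Seeded cells (4000/well) settle 5 h before compound addition. Plates then incubate 16 h at 37C, receive FRET substrate for 2 h, and finally CellTiter-Glo, with luminescence measured after a 30 min room-temperature incubation.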
For assay [6], the target named is Cellular tumor antigen p53 (Homo sapiens) (UniProt P04637). The experiment in a line: TOX21_p53_BLA_p4_ratio: Tox21 HCT-116 p53 Agonism Beta-lactamase Assay, Ratio, Phase 4 (AID 2283601). The method in brief: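 Signal is the blue/green (460nm/530nm) ratio of cleaved versus uncleaved CCF4-AM substrate, read after 2 h substrate loading. Cells were HCT116 carrying the p53-responsive beta-lactamase reporter, dosed 16 h at 37C, 5% CO2; CellTiter-Glo measured in parallel.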
Sequence of Cellular tumor antigen p53 (Homo sapiens) (P04637 whole entry, looked up): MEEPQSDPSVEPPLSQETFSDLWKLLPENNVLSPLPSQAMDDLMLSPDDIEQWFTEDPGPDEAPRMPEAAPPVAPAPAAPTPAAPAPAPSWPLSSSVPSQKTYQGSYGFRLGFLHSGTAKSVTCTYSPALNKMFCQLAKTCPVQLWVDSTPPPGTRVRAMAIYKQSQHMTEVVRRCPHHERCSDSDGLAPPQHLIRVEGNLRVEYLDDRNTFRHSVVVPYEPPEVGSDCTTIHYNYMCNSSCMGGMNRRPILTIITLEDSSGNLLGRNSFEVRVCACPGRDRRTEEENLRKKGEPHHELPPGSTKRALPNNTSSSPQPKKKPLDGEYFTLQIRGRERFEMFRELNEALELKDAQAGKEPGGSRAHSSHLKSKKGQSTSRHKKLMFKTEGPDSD

Assay [7] is described as follows: Tanguay_ZF_120hpf_MORT_legacy: (Legacy) Oregon State University Tanguay Lab 120 Hour Post-fertilization zebrafish Assay for Mortality (AID 2283633).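 On AC50: fitted as increase in binary mortality versus DMSO negative control.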 The method in brief: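 Single dechorionated Tropical 5D embryos were held with test chemical (0.64% DMSO final) from 6 to 120 hpf at 28C under foil. Deaths at 24 or 120 hpf were recorded as binary calls, analysed for increase over DMSO controls.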

A short description of assay [8]: Tanguay_ZF_120hpf_AXIS_legacy: (Legacy) Oregon State University Tanguay Lab 120 Hour Post-fertilization zebrafish Assay for Body Axis Malformation (AID 2283635). The method in brief: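 Each dechorionated embryo was exposed alone from 6 hpf, with DMSO at 0.64% (vol/vol) and trimethyltin chloride 5 uM as positive control. Axis malformation was recorded at 120 hpf unless the embryo had died.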

Assay [9] in a line: Tanguay_ZF_120hpf_EYE_legacy: (Legacy) Oregon State University Tanguay Lab 120 Hour Post-fertilization zebrafish Assay for Eye Malformation (AID 2283636). In outline:
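Read-out is binary presence or absence of eye malformation, scored by brightfield microscopy at 120 hpf. Single larvae were exposed from 6 hpf in embryo medium containing 0.64% DMSO, with DMSO as baseline.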

A short description of assay [10]: Tanguay_ZF_120hpf_SNOU_legacy: (Legacy) Oregon State University Tanguay Lab 120 Hour Post-fertilization zebrafish Assay for Snout Malformation (AID 2283637). In outline: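 Snout malformation read as a yes/no call on brightfield images of 120 hpf larvae (Tropical 5D strain). Static exposure began at 6 hpf on dechorionated embryos in 0.64% DMSO, with gain of signal analysed versus DMSO controls.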

Assay [11] can be described thus: Tanguay_ZF_120hpf_JAW_legacy: (Legacy) Oregon State University Tanguay Lab 120 Hour Post-fertilization zebrafish Assay for Jaw Malformation (AID 2283638). In outline: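 Wild-type 5D embryos, chorion removed at 4 hpf, dosed singly from 6 hpf; 28C static, sealed, foil-covered, to 120 hpf. Endpoint: jaw defect yes/no (brightfield); mortality excludes scoring.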
A short description of assay [12]: Tanguay_ZF_120hpf_OTIC_legacy: (Legacy) Oregon State University Tanguay Lab 120 Hour Post-fertilization zebrafish Assay for Otic Vesicle Malformation (AID 2283639). In outline:
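Tropical 5D wild-type zebrafish embryos were exposed statically in sealed, foil-covered plates at 28C until 120 hpf, with 0.64% (vol/vol) DMSO final. Otic vesicle malformation was scored present/absent by brightfield microscopy, with DMSO as baseline.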

Assay [13] in a line: Tanguay_ZF_120hpf_PE_legacy: (Legacy) Oregon State University Tanguay Lab 120 Hour Post-fertilization zebrafish Assay for Pericardial Edema (AID 2283640). The method in brief:
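Zebrafish larvae are exposed from early development to 120 hpf at 28C, with 0.64% DMSO final. Each surviving larva receives a yes/no pericardial edema call by brightfield imaging, analysed relative to the DMSO baseline.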

Assay [14] is described as follows: Tanguay_ZF_120hpf_BRAI_legacy: (Legacy) Oregon State University Tanguay Lab 120 Hour Post-fertilization zebrafish Assay for Brain Malformation (AID 2283641). In outline:
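Static exposure of staged wild-type embryos until 120 hpf, kept at 28C with light excluded and final DMSO of 0.64% (vol/vol). Presence or absence of brain malformation was noted under brightfield; mortality precluded scoring.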

Assay [15] can be described thus: Tanguay_ZF_120hpf_CFIN_legacy: (Legacy) Oregon State University Tanguay Lab 120 Hour Post-fertilization zebrafish Assay for Caudal Fin Malformation (AID 2283649). The method in brief:
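Single dechorionated 5D wild-type embryos are dosed at 6 hpf (final DMSO 0.64%) and held statically at 28C. Caudal fin malformation is recorded as present or absent at 120 hpf under brightfield, excluding dead embryos.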

Assay [16] can be described thus: Tanguay_ZF_120hpf_PIG_legacy: (Legacy) Oregon State University Tanguay Lab 120 Hour Post-fertilization zebrafish Assay for Pigmentation Malformation (AID 2283650). In outline:
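Pronase dechorionation at 4 hpf; embryos plated at 6 hpf, one per well; static exposure, sealed and foil-covered, 28C, to 120 hpf; pigmentation read by brightfield, binary; DMSO 0.64% baseline, 5uM trimethyltin chloride positive control.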

Assay [17] is described as follows: Tanguay_ZF_120hpf_CIRC_legacy: (Legacy) Oregon State University Tanguay Lab 120 Hour Post-fertilization zebrafish Assay for Circulatory Malformation (AID 2283651). In outline: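 Tropical 5D wild-type embryos, dechorionated with pronase at 4 hpf, were placed singly in wells at 6 hpf and exposed statically at 28C to 120 hpf (0.64% DMSO final). Circulatory malformation was scored present/absent by brightfield microscopy.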

Assay [18] in a line: Tanguay_ZF_120hpf_SOMI_legacy: (Legacy) Oregon State University Tanguay Lab 120 Hour Post-fertilization zebrafish Assay for Somite Malformation (AID 2283647). In outline: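 Somitogenesis defects are recorded as binary calls in whole larvae at 120 hpf after continuous static chemical exposure starting at 6 hpf in dechorionated 5D embryos. DMSO serves as negative control and baseline.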

A short description of assay [19]: Tanguay_ZF_120hpf_PFIN_legacy: (Legacy) Oregon State University Tanguay Lab 120 Hour Post-fertilization zebrafish Assay for Pectoral Fin Malformation (AID 2283648).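 Further: each larva judged yes or no for fin defect by brightfield with dead larvae skipped.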 The method in brief: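 5D WT zebrafish; pronase dechorionation 4 hpf; 1 embryo/well at 6 hpf; static exposure to 120 hpf, 28C, sealed, foil-covered; final DMSO 0.64% v/v; 5 uM trimethyltin chloride positive control; fin defect scored yes/no.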

Assay [20] can be described thus: Tanguay_ZF_120hpf_YSE_legacy: (Legacy) Oregon State University Tanguay Lab 120 Hour Post-fertilization zebrafish Assay for Yolk Sac Edema (AID 2283634). The method in brief:
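Single dechorionated embryos were held in sealed plates at 28C with test chemical (0.64% DMSO final) from 6 hpf until 120 hpf. Edema of the yolk sac was then recorded as a binary endpoint; non-mortality endpoints were skipped for dead embryos.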

As usually defined, the AC50 is the concentration giving half of the maximal activity seen. With `CC(C)(c1cc(Br)c(O)c(Br)c1)c1cc(Br)c(O)c(Br)c1`, the AC50 in assay [1] is 55.7 µM (active) and 52.9 µM (active) and 46 µM (active); in assay [2], 50.4 µM (active) and 63.7 µM (active) and 58.5 µM (active); in [3], 34.3 µM (active) and 46 µM (active); in [4], 67.7 µM (active) and 76.3 µM (active) and 65.8 µM (active); in assay [5], 44 µM (active) and 57 µM (active) and 63.6 µM (active); in [6] it was 58.8 µM (active) and 71.4 µM (active) and 63.2 µM (active). The AC50 in assay [7] is 4.89 µM (active). In addition, the molecule was classed as inactive in [8], in assay [9], in assay [10], in assay [11], in assay [12] and in assay [13]. The outcome in [14], in [15], in assay [16] and in assay [17] was inactive.
On to `Cc1cn([C@H]2C[C@H](N=[N+]=[N-])[C@@H](CO)O2)c(=O)[nH]c1=O`, for which the result in assay [1], in assay [2], in assay [3], in assay [4], in assay [5] and in [6] was inactive. Also, the molecule was called inactive in [7], in assay [8], in [9], in assay [10], in [11] and in [12]. Moreover, the result in assay [18], in assay [15], in [16] and in [17] was inactive.
For `O=C(Nc1ccc(Cl)cc1)Nc1ccc(Cl)c(Cl)c1`, the molecule was classed as inactive in assay [1], in assay [3], in assay [4], in [5], in assay [7] and in assay [8]. Also, the outcome in assay [10], in assay [11], in assay [12], in [14], in [19] and in [15] was inactive. Besides, the molecule was called inactive in [16] and in assay [17]. In addition, the concentration at half-maximal activity (AC50) in assay [2] is 5.76 µM (active) and 4.62 µM (active) and 6.38 µM (active); in assay [4] it was 6.25 µM (active) and 12.1 µM (active); in assay [6], 4.01 µM (active) and 4.85 µM (active) and 6.48 µM (active).
Turning to `Cc1ccc(C(C)C)cc1`, the molecule was called inactive in assay [1], in assay [2], in [3], in [4], in [5] and in assay [6]. Also, the outcome in assay [7], in [20], in assay [8], in assay [10], in assay [11] and in [12] was inactive. The result in [14], in assay [19], in assay [15], in assay [16] and in [17] was inactive.
Turning to `CCCCCCCCOc1ccc(C(=O)c2ccccc2)c(O)c1`, the call in [1], in assay [2], in [3], in assay [4], in [5] and in assay [6] was inactive. In addition, the call in [7], in assay [8], in assay [9], in assay [10], in [11] and in [12] was inactive. Besides, the call in [18], in assay [19], in assay [15] and in [16] was inactive.
For the molecule `CN(C[C@@H](CC[N+]12CCC(C3CCCCC3)(CC1)CC2)c1ccc(Cl)c(Cl)c1)C(=O)c1cc(C(F)(F)F)cc(C(F)(F)F)c1`, the AC50 was 58.7 µM (active) in assay [1]; 87 µM (active) in [2]; 14.8 µM (active) in [3]; 77.8 µM (active) in assay [4]; 46.8 µM (active) in assay [5]; 27.5 µM (active) in assay [6]. Besides, the AC50 in assay [7] is 25.5 µM (active). The result in [8], in assay [9], in [10], in assay [11], in assay [12] and in assay [14] was inactive. Further, the outcome in assay [18], in assay [19], in assay [15] and in assay [17] was inactive.
